Measurements from PubChem BioAssay (NCI).
The panel holds about 83,000 compounds, 20% with a hit somewhere; the sample as a whole holds those more often.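 For each line, cells grew in 96-well plates with the test compound present at a single concentration for 48 hours.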 Calls of active or inactive are those of the source. The calls were made as follows: active = growth percent below 10; inactive = the rest.

Assays:
Assay in all cases: NCI-60 one-dose screen, 48 h (100 = growth as untreated, 0 = no growth, -100 = all killed)
Conditions in all cases: 10 µM
[1] = test system: NCI-H23 lung
[2] = test system: NCI-H226 lung
[3] = test system: NCI-H322M lung
[4] = test system: HOP-62 NSCLC
[5] = test system: NCI-H460 lung
[6] = test system: HOP-92 NSCLC
[7] = test system: NCI-H522 lung
[8] = test system: A549/ATCC NSCLC
[9] = test system: 786-0 renal
[10] = test system: COLO 205 colon
[11] = test system: DU-145 prostate
[12] = test system: K-562 leukemia
[13] = test system: MALME-3M melanoma
[14] = test system: MDA-MB-231 breast
[15] = test system: RXF 393 renal
[16] = test system: SF-268 CNS
[17] = test system: SF-295 CNS
[18] = test system: SF-539 CNS
[19] = test system: UACC-257 melanoma
[20] = test system: M14 melanoma

Measured: growth

CC(C)C[C@H](NC(=O)CCn1ccc2ccccc2c1=O)B(O)O
active: [2] -16.2% | [15] -5.99% | [18] -11.4%
inactive: [1] 63.4% | [3] 91% | [4] 82.7% | [5] 93.8% | [6] 90.1% | [7] 19.9% | [8] 58% | [9] 48.5% | [10] 48.7% | [11] 59.6% | [12] 62.7% | [13] 38.2% | [14] 53.8% | [16] 69.9% | [17] 41% | [19] 34.5% | [20] 38%

O=C1CC[C@@H](C(=O)N[C@H]2CSSC[C@@H](C(=O)N/C=C/c3ccc(O)cc3)NC(=O)[C@H](Cc3ccccc3)NC(=O)[C@@H]3CCCN3C(=O)[C@@H]3CCCN3C2=O)N1
inactive: [1] 96.5% | [2] 93.5% | [3] 108% | [4] 78.2% | [5] 102% | [6] 99.2% | [7] 87.4% | [8] 85.2% | [9] 118% | [10] 102% | [11] 106% | [12] 93.9% | [13] 115% | [14] 98.9% | [15] 96.9% | [16] 107% | [17] 99.5% | [18] 96.6% | [19] 95.4% | [20] 94.5%

COc1ccc2nc(-c3ccccc3)cc(C(C)=O)c2c1
inactive: [1] 89.8% | [2] 87.6% | [3] 84.7% | [4] 78.3% | [5] 99.1% | [6] 71.5% | [7] 80.9% | [8] 100% | [9] 95.8% | [10] 110% | [11] 107% | [12] 84.1% | [13] 86.5% | [14] 89.5% | [15] 102% | [16] 96.1% | [17] 96.3% | [18] 86.1% | [19] 99.9% | [20] 95.3%

O=C(Cn1ccc(=O)[nH]c1=O)c1ccc([N+](=O)[O-])o1
inactive: [1] 108% | [2] 103% | [3] 120% | [4] 118% | [5] 100% | [6] 136% | [8] 109% | [9] 108% | [10] 71.5% | [11] 92.3% | [12] 83.6% | [13] 57.8% | [14] 111% | [15] 118% | [16] 105% | [17] 92.7% | [18] 106% | [19] 81.5% | [20] 91.4%
active: [7] -91.7%

N#CN1CC[C@H](C(=O)Nc2ncc(-c3ccncc3)s2)C1
inactive: [3] 11.1%
active: [1] -22% | [2] -9.42% | [4] -7.49% | [5] 3.58% | [6] -0.157% | [7] -37.8% | [8] -32.4% | [9] 5.77% | [10] -55.4% | [11] 8.45% | [12] 3.89% | [13] -19.4% | [14] 2.16% | [15] -58.8% | [16] 5.17% | [17] 4.53% | [18] -20.7% | [19] -19.4% | [20] 1.13%

COc1ccc2oc(=O)cc(C(c3ccc[nH]3)c3ccc[nH]3)c2c1
inactive: [1] 26% | [3] 27.7% | [6] 32.6% | [9] 17.2% | [11] 13.3% | [13] 49.6% | [14] 13.2% | [16] 18.7% | [19] 32.5%
active: [2] 7.92% | [4] 4.73% | [5] 4.57% | [7] -23.1% | [8] -7.88% | [10] -71.5% | [12] 4.44% | [15] -31.3% | [17] 6.39% | [18] 1.28% | [20] 8.91%

C=CCOc1ccc2c(c1)CC[C@@H]1[C@@H]2CC[C@]2(C)C(=O)/C(=N/O)C[C@@H]12
inactive: [1] 60.1% | [2] 76.2% | [3] 50.9% | [4] 56.7% | [5] 64% | [7] 44.5% | [8] 58.5% | [9] 47.3% | [10] 40.8% | [11] 21.8% | [12] 19.5% | [13] 74.4% | [16] 43.8% | [17] 78.7% | [18] 86.6% | [19] 76.5% | [20] 61.3%
active: [6] -5.15% | [14] 9.69% | [15] 1.96%

O=C(Nc1ccc(OS(=O)(=O)Cc2ccccc2)cc1)C12CC3CC(CC(C3)C1)C2
inactive: [1] 84.8% | [2] 90.3% | [3] 95.3% | [4] 79.3% | [5] 68.8% | [6] 59.9% | [7] 81.6% | [8] 78.5% | [9] 94.1% | [10] 27.4% | [11] 87.4% | [12] 13.1% | [13] 91.8% | [14] 78.7% | [15] 99% | [16] 84.6% | [17] 60.3% | [18] 86.1% | [19] 99% | [20] 77.4%

COc1ccc(Nc2ccnc(N3CCN(c4ccnc5cc(Cl)ccc45)CC3)n2)cc1
inactive: [3] 14.4% | [4] 16.5% | [11] 15.6% | [14] 24.8% | [16] 30.3%
active: [1] 9.35% | [2] 1.67% | [5] 4.6% | [6] -21.9% | [7] -17.9% | [8] 7.39% | [9] 7.79% | [10] -7.2% | [12] 2.55% | [13] 5.65% | [15] -26.6% | [17] -4.17% | [18] -31.4% | [19] -1.27% | [20] -13.3%

COc1ccc(C2C=C(c3ccc(Cl)c(Cl)c3)N=C3SC(C)=CN32)cc1 (stereo not given)
inactive: [1] 92.2% | [2] 86.5% | [3] 98.7% | [4] 99.5% | [5] 101% | [6] 98.7% | [7] 77.3% | [8] 81.6% | [9] 90.7% | [10] 104% | [11] 100% | [12] 83.2% | [13] 90.2% | [14] 101% | [15] 83% | [16] 97.2% | [17] 87.3% | [18] 95.7% | [19] 109% | [20] 97.3%

CCCCN(CCCC)c1ccc(C(=NC(C)CCCN(CC)CC)c2ccc(N(C)C)cc2)cc1 (stereo not given)
active: [1] -60.3% | [2] -34.9% | [3] -14.2% | [4] -80.4% | [5] -76.9% | [6] -45.5% | [7] -66.8% | [8] -16.4% | [9] -86.4% | [10] -88.4% | [12] -51.3% | [13] -77.9% | [14] -79.4% | [15] -84% | [16] -43.4% | [17] -72% | [18] -73.2% | [19] -70.6% | [20] -83%
inactive: [11] 21.1%

CCN(CCCNC(=O)Cc1cc(=O)oc2cc(N(C)C)ccc12)CCNc1ccnc2cc(Cl)ccc12
active: [12] 0.722%
inactive: [1] 94.9% | [2] 93.1% | [3] 91% | [4] 85.6% | [5] 92.3% | [6] 59.5% | [7] 56.8% | [8] 93.4% | [9] 86.3% | [10] 68.1% | [11] 109% | [13] 88.2% | [14] 78.7% | [15] 74.6% | [16] 92.1% | [17] 80.5% | [18] 25.2% | [19] 41.9% | [20] 11.5%

COc1ccc(-c2nnc(SC/C(=N\O)c3ccccc3)o2)cc1
inactive: [1] 89.3% | [2] 95.5% | [3] 113% | [4] 97.7% | [5] 98.8% | [6] 98.4% | [7] 71.4% | [8] 107% | [9] 97.2% | [10] 110% | [11] 100% | [12] 94.2% | [13] 109% | [14] 92.3% | [15] 120% | [16] 95.8% | [17] 101% | [18] 92.7% | [19] 121% | [20] 104%

CCc1nn2c(-c3cc(OC)c(OC)c(OC)c3)c(-c3cc(OC)c(OC)c(OC)c3)nc2s1
inactive: [1] 87.9% | [2] 92% | [3] 81.6% | [4] 40.8% | [5] 97.1% | [7] 46% | [8] 86% | [9] 58.6% | [10] 94.9% | [11] 88.1% | [12] 85.7% | [13] 47.5% | [14] 58.9% | [15] 38.8% | [16] 45.9% | [17] 61.4% | [18] 59.6% | [19] 108% | [20] 89.5%
active: [6] -15.2%
